Assay outcomes as filed in PubChem.
The list is not random: actives were taken first. Their share in the collection is about 10%.
hNpr1 antagonist: antagonists of human natriuretic peptide receptor Npr1; HEK293 hNpr1 GloSensor cGMP, ANP-stimulated luminescence; Potency, µM (series often up to 46.3 µM), inactives show top-dose activity change, negative = inhibition, actives largely listed as inhibitors; hit rate 1.6% among 76,000; AID 1347048; calls by dose curve; further: nearly all actives have a fitted effect of over 60% in size
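Compound pre-incubated 30 min at room temperature on GloSensor-loaded HEK293 cells stably carrying hNpr1 and the pGS-40F cGMP biosensor. Stimulation uses hNppA at 0.1 nM final; luminescence is taken at baseline and 20 min post-agonist.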
GPT2 inh: blocks human glutamate pyruvate transaminase 2. Q8TD30. Recombinant GPT2, coupled pyruvate oxidase/HRP Amplex Red fluorescence. AID 1671188. hit rate 0.25% among 100,000. Potency, µM (series often up to 57.7 µM), for inactives: top-dose activity change, negative = inhibition, usual class: inhibitors; further: nearly all actives have a fitted effect of over 60% in size
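Inhibition is scored from Amplex Red fluorescence generated when pyruvate oxidase and HRP act on pyruvate released by GPT2. Reactions contain 10ng/uL enzyme, 250uM a-KG and 2mM L-alanine and run 30 min at room temperature.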
Luciferase inh: inhibitors of firefly (Photinus pyralis) luciferase; purified P. pyralis luciferase, luminescence, biochemical; hit rate 2.5% among 76,000; P08659; Potency, µM (highest dose often 115 µM), most hits filed as inhibitors; AID 1347043; further: nearly all actives have a fitted effect of over 65% in size
Target sequence (P08659 whole entry, looked up): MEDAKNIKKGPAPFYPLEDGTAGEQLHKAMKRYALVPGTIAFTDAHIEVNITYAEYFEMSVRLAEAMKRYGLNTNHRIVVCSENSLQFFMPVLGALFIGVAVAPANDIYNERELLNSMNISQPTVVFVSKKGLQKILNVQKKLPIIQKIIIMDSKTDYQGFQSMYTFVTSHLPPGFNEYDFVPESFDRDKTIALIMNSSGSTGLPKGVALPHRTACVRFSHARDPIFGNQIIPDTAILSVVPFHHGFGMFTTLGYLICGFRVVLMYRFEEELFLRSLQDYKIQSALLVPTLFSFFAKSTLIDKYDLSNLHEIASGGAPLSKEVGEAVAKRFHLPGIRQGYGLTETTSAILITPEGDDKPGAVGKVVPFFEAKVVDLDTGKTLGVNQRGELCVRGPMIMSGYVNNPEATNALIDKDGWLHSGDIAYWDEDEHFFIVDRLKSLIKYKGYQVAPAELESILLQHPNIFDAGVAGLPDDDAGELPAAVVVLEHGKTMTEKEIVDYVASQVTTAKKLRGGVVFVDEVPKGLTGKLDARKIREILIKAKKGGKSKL
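Biochemical qHTS: compound (6-point titration) added to 10uM D-luciferin plus 10uM ATP in Tris acetate pH 7.5 buffer with Mg, Tween-20 and BSA, then purified enzyme at 10nM; light output imaged.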
3T3 cytotox: kills NIH 3T3 cells. hit rate 4.3% among 94,000. Potency, µM (doses to about 96.7 µM), without a hit: at the top dose activity change, negative = cytotoxicity, usual class: inhibitors. NIH 3T3 viability, CellTiter-Glo ATP luminescence, 48-72 h. AID 1345082; further: nearly all actives have a fitted effect of over 55% in size
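Cells were seeded at 400 per well, treated with pin-transferred compound, and kept 48 or 72 hr at 37 °C before CellTiter-Glo addition and luminescence imaging of cellular ATP.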
HEK293 tox: HEK 293 cell cytotoxicity; HEK 293 viability, ATP luminescence (CellTiter-Glo), 48-72 h; Potency, µM (titrated, usually from 115 µM), without a hit: at the top dose activity change, negative = cytotoxicity, hits mostly inhibitors; hit rate 6.6% among 94,000; AID 1345083; further: nearly all actives have a fitted effect of over 60% in size
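Luminescence from cellular ATP, measured with CellTiter-Glo, indicates HEK 293 viability. Cells plated at 250 cells/well are treated with compound for 48 or 72 hr at 37 degree Celsius before reagent addition.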
* hit, by the source's call; ! = a repeat was not active; [ ] = another dose, or the depositor's remark. Unless noted, the call rests on the fitted dose curve; in most records, active means well fitted curve in the direction sought with a large enough effect; inconclusive means small, poorly fitted or top-dose-only effect, or another doubt; inactive means no such curve, though single readings can be large; an effect the other way counts as inactive or inconclusive. On the % scale 0 is the no-effect control and ±100 the full control effect; potency means the concentration at half of the fitted maximal effect.

For CCN1c2cc(C(=O)Nc3ccc(OC)cc3)ccc2C(=O)N2CCCCC21 (stereo not drawn) the results were hNpr1 antagonist -2%, GPT2 inh inactive, Luciferase inh inactive, 3T3 cytotox inconclusive and HEK293 tox inconclusive.
`O=C(NCc1cccc(C(F)(F)F)c1)c1ccc2nnc(-c3ccc(Cl)cc3)n2c1` gave GPT2 inh -14%, 3T3 cytotox 40µM* and HEK293 tox 45µM*.
c1cncc(Nc2cc3c(cn2)CN(Cc2cccs2)CCN3)c1 was read as hNpr1 antagonist 2%[70.6 µM], GPT2 inh -23%[88.5 µM], Luciferase inh inconclusive, 3T3 cytotox inconclusive and HEK293 tox inconclusive.
For O=C(c1ccccc1F)N1CC(Oc2ccc(F)cc2F)C1 the results were GPT2 inh inactive, 3T3 cytotox -20% and HEK293 tox -14%.
Screening COc1cccc(-c2ccc(CN3CCCC(NC(=O)c4ccccc4C)C3)cc2)c1 (stereo not drawn) returned GPT2 inh inactive, 3T3 cytotox 40µM* and HEK293 tox 22µM*.
COc1ccccc1-c1ccc(C(=O)N2CCC(NC(=O)Cc3ccc(F)cc3)CC2)cc1 was read as GPT2 inh -8%, 3T3 cytotox 45µM*! and HEK293 tox inconclusive.
O=C(Nc1ccc2c(N3CCCC3)ncnc2c1)c1cccc(F)c1 was read as hNpr1 antagonist -3%, GPT2 inh inactive, Luciferase inh inactive, 3T3 cytotox inconclusive and HEK293 tox inconclusive.
Cn1nc(C(=O)NC2CCCc3c2[nH]c2ccccc32)c2ccccc2c1=O (stereo not drawn) was read as hNpr1 antagonist -18%, GPT2 inh 1%, Luciferase inh inactive, 3T3 cytotox inconclusive and HEK293 tox 35µM*.
Cn1ncc2c(C(=O)NCc3cccc(C(F)(F)F)c3)cc(-c3ccsc3)nc21 was read as GPT2 inh inactive, 3T3 cytotox inconclusive and HEK293 tox 28µM*.
`CN1C[C@@H](NC(=O)Nc2ccccc2)C[C@H]1c1nc(-c2ccc(Cl)cc2)no1` gave hNpr1 antagonist inconclusive, GPT2 inh -11%[88.5 µM], Luciferase inh 35µM*, 3T3 cytotox inconclusive and HEK293 tox inconclusive.
`COCCn1c2c([n+](Cc3cnccn3)c1C)C(=O)c1ccccc1C2=O` gave GPT2 inh 0.15µM*.
Screening Cc1cc(C)cc(-c2ccc(CN3C4CCC3CN(C(=O)Nc3ccccc3F)C4)cc2)c1 returned GPT2 inh 0%, 3T3 cytotox inconclusive and HEK293 tox inconclusive.
Screening Cc1cc(C(=O)N(CCC(=O)NCCC(C)C)CCC(C)C)c(C)o1 returned hNpr1 antagonist -16%, GPT2 inh -3%, Luciferase inh inactive, 3T3 cytotox inconclusive and HEK293 tox 32µM*.
For COCCNC(=O)C1CCCN(Cc2cccc(-c3cccc(C)c3)c2)C1 (stereo not drawn) the results were GPT2 inh inactive, 3T3 cytotox inconclusive and HEK293 tox inconclusive.
For Cn1ncc2c(C(=O)NC3CCN(Cc4ccccc4)CC3)cc(-c3ccc(C(F)(F)F)cc3)nc21 the results were 3T3 cytotox -21% and HEK293 tox -2%.
Screening COC(=O)[C@@H]1Cc2c([nH]c3ccccc23)[C@H]2C[C@H](N3CCCCC3)C[C@@H](c3ccccc3F)N21 returned hNpr1 antagonist 3%, GPT2 inh -17%, Luciferase inh inactive, 3T3 cytotox 28µM* and HEK293 tox inconclusive.
